Where “and” joins values, the source holds several entries; their conditions need not be identical. Equal values may be shown once. Screen size: about 5,500 compounds; about 2,000 (36%) were called active. About 18% were inconclusive and are not listed. No stated cut-off is given here; in the data, active means normalized growth mostly below about 0.91 (no sharp cut-off); inconclusive means no clear call, values can overlap the other calls; inactive means mostly above about 0.92. The list shows a part of the results.
Experiment: chemical genetic growth profiling, strain panel (AID 1159580);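 further: tested at 20 µM; growth read once vehicle control cultures reached saturation at 30 °C; 1 = growth at the plate median or of vehicle wells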
Settings: S. cerevisiae deletion strains, growth OD

Measured: normalized growth

O=C(O)COc1cc(Cl)c(Cl)cc1Cl
inactive: locus YAL013W, strain DEP1, stronger effect = lower value 1 | locus YAL021C, strain ccr4, stronger effect = lower value 0.984 | locus YAL026C, strain drs2, stronger effect = lower value 1 | locus YAL030W, strain snc1, stronger effect = lower value 1.01 | locus YBL061C, strain skt5, stronger effect = lower value 1 | locus YBR009C, strain hhf1, stronger effect = lower value 1 | locus YBR021W, strain FUR4, stronger effect = lower value 1.01 | locus YBR023C, strain chs3, stronger effect = lower value 1 | locus YBR171W, strain sec66, stronger effect = lower value 0.998 | locus YBR229C, strain ROT2, stronger effect = lower value 1.01 | locus YBR231C, strain swc5, stronger effect = lower value 1 | locus YBR279W, strain paf1, stronger effect = lower value 1 | locus YCL011C, strain gbp2, stronger effect = lower value 1 | locus YCL016C, strain dcc1, stronger effect = lower value 0.988 | locus YCL029C, strain bik1, stronger effect = lower value 1.02 | locus YCL061C, strain MRC1, stronger effect = lower value 1 | locus YCL069W, strain vba3, stronger effect = lower value 0.993 | locus YCR088W, strain abp1, stronger effect = lower value 1 | locus YDL005C, strain med2, stronger effect = lower value 0.995 | locus YDL035C, strain GPR1, stronger effect = lower value 1.02 | locus YDL040C, strain nat1, stronger effect = lower value 0.994 | locus YDL074C, strain BRE1, stronger effect = lower value 1.01 | locus YDL101C, strain DUN1, stronger effect = lower value 0.982 | locus YDL134C, strain PPH21, stronger effect = lower value 1.01 | locus YDL185W, strain tfp1, stronger effect = lower value 1.03 | locus YDL192W, strain arf1, stronger effect = lower value 1.02 | locus YDR001C, strain nth1, stronger effect = lower value 1.01 | locus YDR069C, strain doa4, stronger effect = lower value 0.994 | locus YDR101C, strain arx1, stronger effect = lower value 1.02 | locus YDR137W, strain rgp1, stronger effect = lower value 1.05 | locus YDR150W, strain NUM1, stronger effect = lower value 1 | locus YDR159W, strain sac3, stronger effect = lower value 0.999 | locus YDR162C, strain NBP2, stronger effect = lower value 1 | locus YDR195W, strain ref2 0.952 | locus YDR297W, strain sur2, stronger effect = lower value 1 | locus YDR318W, strain mcm21, stronger effect = lower value 1.02 | locus YDR334W, strain swr1, stronger effect = lower value 0.998 | locus YDR335W, strain msn5, stronger effect = lower value 0.994 | locus YDR388W, stronger effect = lower value 1.02 | locus YDR392W, strain spt3, stronger effect = lower value 1.01 | locus YDR502C, strain sam2, stronger effect = lower value 1.01 | locus YEL003W, strain gim4, stronger effect = lower value 1.02 | locus YEL037C, strain rad23, stronger effect = lower value 1.01 | locus YEL061C, strain CIN8 (second series), stronger effect = lower value 0.999 | locus YEL061C, strain CIN8, stronger effect = lower value 1 | locus YER015W, strain faa2, stronger effect = lower value 1 | locus YER016W, strain bim1, stronger effect = lower value 1 | locus YER110C, stronger effect = lower value 1.02 | locus YER111C, strain swi4, stronger effect = lower value 0.993 | locus YER155C, strain BEM2 (second series), stronger effect = lower value 0.989 | locus YER155C, strain BEM2, stronger effect = lower value 1.01 | locus YER167W, strain BCK2, stronger effect = lower value 1.02 | locus YFR010W, strain ubp6, stronger effect = lower value 1 | locus YGL078C, strain dbp3, stronger effect = lower value 1.02 | locus YGL086W, strain mad1, stronger effect = lower value 1.01 | locus YGL167C, strain pmr1, stronger effect = lower value 1 | locus YGL173C, strain kem1, stronger effect = lower value 0.994 | locus YGL227W, strain vid30, stronger effect = lower value 1 | locus YGL240W, strain doc1, stronger effect = lower value 0.999 | locus YGL248W, strain PDE1, stronger effect = lower value 1.02 | locus YGL253W, strain hxk2, stronger effect = lower value 0.995 | locus YGR078C, strain PAC10, stronger effect = lower value 1.02 | locus YGR135W, strain pre9, stronger effect = lower value 1.03 | locus YGR229C, strain SMI1, stronger effect = lower value 1.02 | locus YGR252W, strain gcn5, stronger effect = lower value 1.04 | locus YHR013C, strain ard1, stronger effect = lower value 0.997 | locus YHR027C, strain rpn1, stronger effect = lower value 0.998 | locus YHR030C, strain SLT2, stronger effect = lower value 1.01 | locus YHR079C, strain IRE1 (second series), stronger effect = lower value 1.02 | locus YHR079C, strain IRE1, stronger effect = lower value 1.02 | locus YHR094C, strain hxt1, stronger effect = lower value 1.02 | locus YHR129C, strain ARP1, stronger effect = lower value 1.01 | locus YHR142W, strain chs7, stronger effect = lower value 1 | locus YHR200W, strain rpn10, stronger effect = lower value 1.01 | locus YIL066C, strain RNR3, stronger effect = lower value 1.03 | locus YIL073C, strain SPO22, stronger effect = lower value 1.09 | locus YIL125W, strain kgd1, stronger effect = lower value 1.02 | locus YIR030C, strain dcg1, stronger effect = lower value 1.02 | locus YJL092W, strain hpr5, stronger effect = lower value 0.999 | locus YJL095W, strain BCK1 (second series), stronger effect = lower value 0.994 | locus YJL095W, strain BCK1, stronger effect = lower value 1.02 and 1.03 | locus YJL115W, strain asf1, stronger effect = lower value 0.991 | locus YJL129C, strain trk1, stronger effect = lower value 0.998 | locus YJL134W, strain LCB3, stronger effect = lower value 1.01 | locus YJL154C, strain vps35, stronger effect = lower value 0.998 | locus YJL164C, strain tpk1, stronger effect = lower value 1.01 | locus YJL166W, strain qcr8, stronger effect = lower value 1.01 | locus YJL168C, strain set2, stronger effect = lower value 1.02 | locus YJL187C, strain SWE1 (second series), stronger effect = lower value 1.01 | locus YJL187C, strain SWE1, stronger effect = lower value 1 | locus YJR043C, strain POL32, stronger effect = lower value 1.01 | locus YJR066W, strain TOR1, stronger effect = lower value 0.94
